# Experimental data as given in article PMC4081100, “A DNA-binding-site landscape and regulatory network analysis for NAC transcription factors in Arabidopsis thaliana”.
# Columns and labels:
# Experiment in all cases: universal protein binding microarray (PBM); transcription factors of Arabidopsis thaliana; high values mean tight binding
# [1] = target: GST-NTL6(1-168) (Arabidopsis thaliana, UniProt Q9SCK6 1-168); details: protein: recombinant; tags: GST; chain copies: 2; dsDNA, one strand shown
# GST-NTL6(1-168), sequence (Q9SCK6 1-168): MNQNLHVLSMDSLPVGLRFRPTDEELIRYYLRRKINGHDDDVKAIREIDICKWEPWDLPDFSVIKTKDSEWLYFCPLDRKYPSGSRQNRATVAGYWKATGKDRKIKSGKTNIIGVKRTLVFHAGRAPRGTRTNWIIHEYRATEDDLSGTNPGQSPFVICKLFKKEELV
# Procedure, shortened: (§1)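 Cells were induced to make GST-tagged NAC-domain, full-length or DNA-binding-domain proteins, and zinc acetate was added for zinc-finger proteins. These proteins were purified on glutathione–Sepharose 4B, quantified by A280 or anti-GST western blot, and applied in duplicate at 200 to 500 nM final to custom all-10-mer Agilent 4 × 180K arrays that primer extension had made double-stranded. Binding is given as the normalised enrichment score (E-score) for scored gapped and ungapped 8-mers.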
# [2] = target: T1, GST-ANAC055(1-171) (Arabidopsis thaliana, UniProt Q9LDY8 1-171); details: protein: recombinant; tags: GST; chain copies: 2; dsDNA, one strand shown
# T1 sequence: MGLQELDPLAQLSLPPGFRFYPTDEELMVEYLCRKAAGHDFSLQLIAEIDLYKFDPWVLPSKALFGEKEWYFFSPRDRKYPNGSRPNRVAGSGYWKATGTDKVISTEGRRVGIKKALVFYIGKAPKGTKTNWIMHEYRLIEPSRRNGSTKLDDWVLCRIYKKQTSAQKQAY
# Procedure, shortened: as §1
# [3] = target: T2, GST-ATAF1 NAC domain (Arabidopsis thaliana, UniProt Q39013 7-158); details: protein: recombinant; tags: GST; chain copies: 2; dsDNA, one strand shown
# T2 sequence: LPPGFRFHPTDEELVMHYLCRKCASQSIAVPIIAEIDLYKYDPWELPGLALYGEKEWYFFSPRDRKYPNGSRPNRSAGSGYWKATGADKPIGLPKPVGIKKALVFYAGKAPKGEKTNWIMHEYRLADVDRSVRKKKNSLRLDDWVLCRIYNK
# Procedure, shortened: as §1
# [4] = target: T3, GST-ANAC092(1-285) full length (Arabidopsis thaliana, UniProt Q9FKA0 1-285); details: protein: recombinant; tags: GST; chain copies: 2; dsDNA, one strand shown
# T3 sequence: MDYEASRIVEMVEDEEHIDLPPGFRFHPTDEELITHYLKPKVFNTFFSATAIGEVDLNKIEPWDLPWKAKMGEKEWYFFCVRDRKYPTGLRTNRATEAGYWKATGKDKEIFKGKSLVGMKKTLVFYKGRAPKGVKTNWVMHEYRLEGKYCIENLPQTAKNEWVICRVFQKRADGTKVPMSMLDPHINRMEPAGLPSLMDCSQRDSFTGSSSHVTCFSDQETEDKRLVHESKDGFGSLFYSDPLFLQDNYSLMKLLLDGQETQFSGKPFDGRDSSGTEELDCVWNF
# Procedure, shortened: as §1
# [5] = target: T4, GST-NST2(1-184) (Arabidopsis thaliana, UniProt Q9M274 1-184); details: protein: recombinant; tags: GST; chain copies: 2; dsDNA, one strand shown
# T4 sequence: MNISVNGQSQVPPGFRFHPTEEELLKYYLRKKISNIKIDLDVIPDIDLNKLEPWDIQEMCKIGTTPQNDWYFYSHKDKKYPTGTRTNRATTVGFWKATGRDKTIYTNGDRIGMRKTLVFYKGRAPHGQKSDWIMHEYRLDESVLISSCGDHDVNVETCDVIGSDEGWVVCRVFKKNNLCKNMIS
# Procedure, shortened: as §1
# [6] = target: T5, GST-VND3 NAC domain (Arabidopsis thaliana, UniProt Q9FH59 12-162); details: protein: recombinant; tags: GST; chain copies: 2; dsDNA, one strand shown
# T5 sequence: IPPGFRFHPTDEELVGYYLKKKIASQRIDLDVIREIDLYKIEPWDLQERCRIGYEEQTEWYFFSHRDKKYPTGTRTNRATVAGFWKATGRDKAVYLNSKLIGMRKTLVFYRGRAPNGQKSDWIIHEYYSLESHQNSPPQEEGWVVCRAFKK
# Procedure, shortened: as §1
# [7] = target: GST-WRKY1(266-371) (Arabidopsis thaliana, UniProt Q9SI37 266-371); details: protein: recombinant; tags: GST; dsDNA, one strand shown
# GST-WRKY1(266-371), sequence (Q9SI37 266-371): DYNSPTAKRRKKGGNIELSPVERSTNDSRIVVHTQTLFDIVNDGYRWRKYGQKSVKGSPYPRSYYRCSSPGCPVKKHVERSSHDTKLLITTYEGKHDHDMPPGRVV
# Procedure, shortened: as §1
# [8] = target: T6, GST-NAP(1-166) (Arabidopsis thaliana, UniProt O49255 1-166); details: protein: recombinant; tags: GST; chain copies: 2; dsDNA, one strand shown
# T6 sequence: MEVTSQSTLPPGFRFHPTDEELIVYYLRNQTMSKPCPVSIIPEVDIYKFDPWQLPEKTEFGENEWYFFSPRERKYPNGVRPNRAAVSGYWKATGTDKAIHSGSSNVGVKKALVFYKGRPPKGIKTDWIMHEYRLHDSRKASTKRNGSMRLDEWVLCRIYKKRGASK
# Procedure, shortened: as §1
# [9] = target: T7, GST-VND7 NAC domain (Arabidopsis thaliana, UniProt Q9C8W9 9-158); details: protein: recombinant; tags: GST; chain copies: 2; dsDNA, one strand shown
# T7 sequence: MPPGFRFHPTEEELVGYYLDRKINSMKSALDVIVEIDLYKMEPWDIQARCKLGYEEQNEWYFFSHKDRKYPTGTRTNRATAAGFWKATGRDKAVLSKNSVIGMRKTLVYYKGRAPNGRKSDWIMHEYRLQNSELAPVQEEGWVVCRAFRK
# Procedure, shortened: as §1
# [10] = target: T8, GST-ANAC092(1-176) (Arabidopsis thaliana, UniProt Q9FKA0 1-176); details: protein: recombinant; tags: GST; chain copies: 2; dsDNA, one strand shown
# T8 sequence: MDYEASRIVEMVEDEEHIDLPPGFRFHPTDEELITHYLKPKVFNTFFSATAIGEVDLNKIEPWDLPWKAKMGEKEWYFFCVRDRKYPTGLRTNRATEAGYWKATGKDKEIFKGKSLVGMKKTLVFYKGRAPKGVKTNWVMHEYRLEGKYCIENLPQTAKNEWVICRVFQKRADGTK
# Procedure, shortened: as §1
# [11] = target: T9, GST-ANAC019 NAC domain (Arabidopsis thaliana, UniProt Q9C932 14-162); details: protein: recombinant; tags: GST; chain copies: 2; dsDNA, one strand shown
# T9 sequence: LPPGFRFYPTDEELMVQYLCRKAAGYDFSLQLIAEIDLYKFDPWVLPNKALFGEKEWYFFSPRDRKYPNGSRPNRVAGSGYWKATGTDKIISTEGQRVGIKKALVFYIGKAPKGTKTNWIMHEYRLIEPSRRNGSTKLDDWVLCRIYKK
# Procedure, shortened: as §1
# [12] = target: T10, GST-NTL8 NAC domain (Arabidopsis thaliana, UniProt Q9XIN7 14-156); details: protein: recombinant; tags: GST; chain copies: 2; dsDNA, one strand shown
# T10 sequence: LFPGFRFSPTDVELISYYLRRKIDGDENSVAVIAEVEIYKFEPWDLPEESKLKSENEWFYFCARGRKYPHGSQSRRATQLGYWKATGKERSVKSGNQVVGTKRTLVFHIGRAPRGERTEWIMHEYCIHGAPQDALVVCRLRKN
# Procedure, shortened: as §1
sequence,measurement,setting,value
TTCGTCAA,binding signal,[1],0.0728 E-score
same,binding signal,[2],0.0829 E-score
same,binding signal,[3],0.106 E-score
same,binding signal,[4],0.0695 E-score
same,binding signal,[5],0.0662 E-score
same,binding signal,[6],0.0782 E-score
same,binding signal,[7],0.437 E-score
GTTGGTCA,binding signal,[2],0.182 E-score
same,binding signal,[3],0.131 E-score
same,binding signal,[8],0.117 E-score
same,binding signal,[6],0.0931 E-score
same,binding signal,[9],0.0967 E-score
same,binding signal,[7],0.448 E-score
TATGACCA,binding signal,[6],0.117 E-score
same,binding signal,[7],0.424 E-score
GCACGGTA,binding signal,[10],0.375 E-score
same,binding signal,[11],0.2 E-score
same,binding signal,[2],0.189 E-score
same,binding signal,[3],0.134 E-score
same,binding signal,[4],0.408 E-score
same,binding signal,[8],0.102 E-score
same,binding signal,[6],0.124 E-score
same,binding signal,[9],0.122 E-score
CTTGACTC,binding signal,[10],0.0601 E-score
same,binding signal,[3],0.0754 E-score
same,binding signal,[6],0.0677 E-score
same,binding signal,[7],0.466 E-score
GTGGTCAA,binding signal,[10],0.0557 E-score
same,binding signal,[2],0.113 E-score
same,binding signal,[3],0.135 E-score
same,binding signal,[6],0.0872 E-score
same,binding signal,[7],0.489 E-score
AATGTCAA,binding signal,[2],0.155 E-score
same,binding signal,[3],0.19 E-score
same,binding signal,[8],0.13 E-score
same,binding signal,[5],0.0715 E-score
same,binding signal,[6],0.104 E-score
same,binding signal,[9],0.0638 E-score
same,binding signal,[7],0.404 E-score
CACGGCTC,binding signal,[11],0.42 E-score
same,binding signal,[2],0.384 E-score
same,binding signal,[3],0.336 E-score
same,binding signal,[4],0.18 E-score
same,binding signal,[8],0.3 E-score
same,binding signal,[6],0.337 E-score
same,binding signal,[9],0.377 E-score
ATATTGAC,binding signal,[3],0.167 E-score
same,binding signal,[8],0.178 E-score
same,binding signal,[6],0.169 E-score
same,binding signal,[9],0.0695 E-score
same,binding signal,[7],0.453 E-score
AAGTCTTC,binding signal,[1],0.204 E-score
same,binding signal,[11],0.052 E-score
same,binding signal,[2],0.0748 E-score
same,binding signal,[3],0.0685 E-score
same,binding signal,[12],0.0771 E-score
same,binding signal,[6],0.123 E-score
same,binding signal,[9],0.0783 E-score
same,binding signal,[7],0.429 E-score
AGAGTCAA,binding signal,[11],0.108 E-score
same,binding signal,[5],0.0818 E-score
same,binding signal,[6],0.0953 E-score
same,binding signal,[9],0.0931 E-score
same,binding signal,[7],0.48 E-score
CAAGACCA,binding signal,[10],0.106 E-score
same,binding signal,[1],0.0845 E-score
same,binding signal,[2],0.092 E-score
same,binding signal,[3],0.0751 E-score
same,binding signal,[5],0.0893 E-score
same,binding signal,[6],0.0681 E-score
same,binding signal,[7],0.408 E-score
ATGGTCAA,binding signal,[1],0.05 E-score
same,binding signal,[2],0.0866 E-score
same,binding signal,[3],0.155 E-score
same,binding signal,[5],0.0826 E-score
same,binding signal,[6],0.138 E-score
same,binding signal,[7],0.485 E-score
AGTCAACT,binding signal,[11],0.183 E-score
same,binding signal,[3],0.0655 E-score
same,binding signal,[6],0.0667 E-score
same,binding signal,[9],0.0783 E-score
same,binding signal,[7],0.486 E-score
AGGTCAAA,binding signal,[1],0.0901 E-score
same,binding signal,[2],0.0973 E-score
same,binding signal,[3],0.0548 E-score
same,binding signal,[6],0.062 E-score
same,binding signal,[9],0.0735 E-score
same,binding signal,[7],0.482 E-score
CTAGTCAA,binding signal,[11],0.0699 E-score
same,binding signal,[2],0.171 E-score
same,binding signal,[3],0.148 E-score
same,binding signal,[4],0.0883 E-score
same,binding signal,[12],0.0822 E-score
same,binding signal,[6],0.166 E-score
same,binding signal,[9],0.08 E-score
same,binding signal,[7],0.474 E-score
GGCTTGAC,binding signal,[10],0.0969 E-score
same,binding signal,[7],0.452 E-score
CAGTCAAG,binding signal,[10],0.051 E-score
same,binding signal,[4],0.063 E-score
same,binding signal,[12],0.0503 E-score
same,binding signal,[7],0.444 E-score
GCGAAGAC,binding signal,[1],0.12 E-score
same,binding signal,[11],0.0689 E-score
same,binding signal,[2],0.0506 E-score
same,binding signal,[8],0.0548 E-score
same,binding signal,[12],0.109 E-score
same,binding signal,[7],0.404 E-score
TGACCTAA,binding signal,[1],0.0566 E-score
same,binding signal,[7],0.419 E-score
GTTGACCA,binding signal,[10],0.131 E-score
same,binding signal,[7],0.492 E-score
CCAGTCAA,binding signal,[10],0.0755 E-score
same,binding signal,[11],0.0525 E-score
same,binding signal,[7],0.474 E-score
AGTCAAGA,binding signal,[1],0.0587 E-score
same,binding signal,[7],0.471 E-score
TGGGTCAA,binding signal,[10],0.156 E-score
same,binding signal,[4],0.159 E-score
same,binding signal,[12],0.0706 E-score
same,binding signal,[7],0.483 E-score
GGTCAAAC,binding signal,[10],0.0595 E-score
same,binding signal,[3],0.0641 E-score
same,binding signal,[4],0.0869 E-score
same,binding signal,[5],0.0597 E-score
same,binding signal,[7],0.494 E-score
AAAGTCAG,binding signal,[10],0.1 E-score
same,binding signal,[11],0.0919 E-score
same,binding signal,[3],0.0653 E-score
same,binding signal,[5],0.085 E-score
same,binding signal,[7],0.461 E-score
CAAGTCAA,binding signal,[10],0.0929 E-score
same,binding signal,[3],0.0933 E-score
same,binding signal,[4],0.234 E-score
same,binding signal,[7],0.486 E-score
ACTTGACC,binding signal,[10],0.0892 E-score
same,binding signal,[11],0.05 E-score
same,binding signal,[4],0.0507 E-score
same,binding signal,[5],0.11 E-score
same,binding signal,[12],0.0948 E-score
same,binding signal,[7],0.47 E-score
CTAAGTCA,binding signal,[1],0.146 E-score
same,binding signal,[7],0.413 E-score
CGTCAACC,binding signal,[10],0.0573 E-score
same,binding signal,[4],0.0571 E-score
same,binding signal,[7],0.435 E-score
ACTGGTCA,binding signal,[10],0.127 E-score
same,binding signal,[7],0.433 E-score
GGTTTGAC,binding signal,[1],0.131 E-score
same,binding signal,[11],0.0692 E-score
same,binding signal,[2],0.162 E-score
same,binding signal,[3],0.171 E-score
same,binding signal,[4],0.116 E-score
same,binding signal,[8],0.0603 E-score
same,binding signal,[5],0.177 E-score
same,binding signal,[7],0.483 E-score
GGGTCAAC,binding signal,[10],0.0723 E-score
same,binding signal,[4],0.0889 E-score
same,binding signal,[7],0.493 E-score
